Sequences and labels used below:
B1: ENSMUSG00000061578.1458|Ksr2|90:94 (ssRNA)
RNA: GGGAGUUCUACAGUCCGACGAUCGCUUCGAUAUCCGCAUGCUAGAAUGAAUGGAUGAUGGAUGAAUGGAUGGGUAGGUGGGUAGAUAGGUAUAUGAAUGAAUGGAUGAAUGGAUGGGUGAAUGGAUGGAUAGCAUACUGAAUAAAUGGAUGGAUGGAUGGAUUGAUUUGUGAAUGAAUGGAUGAAUGGAUGGGUAGGUGGGUGGAUGCAUAGGCAAGUAGAUGAAUGAAUAUGUGGGUAGAAGGGUGAGUGGGUGGAUGAAUGGAUGGAUAGGUUGGUAGGUUAAUGUAUUCGUGGAUGGGUGCUCUUGCGGUCGCACUAGUGUGGAAUUCUCGGGUGUCAAGG
B2: ENSMUSG00000061578.1457|Ksr2|1:5;96:100 (ssRNA)
RNA: GGGAGUUCUACAGUCCGACGAUCGCUUCGAUAUCCGCAUGCUACAUACUGAAUGAAUGGAUGAUGGAUGAAUGGAUGGGUAGGUGGGUAGAUAGGUAUAUGAAUGAAUGGAUGAAUGGAUGGGUGAAUGGAUGGAUAGCAUACUGAAUAAAUGGAUGGAUGGAUGGAUUGAUUUGUGAAUGAAUGGAUGAAUGGAUGGGUAGGUGGGUGGAUGCAUAGGCAAGUAGAUGAAUGAAUAUGUGGGUAGAAGGGUGAGUGGGUGGAUGAAUGGAUGGAUAGGUUGGUAGGUUAAUGUAUUCGUGGACUCUUGCGGUCGCACUAGUGUGGAAUUCUCGGGUGUCAAGG
B3: ENSMUSG00000061578.1460|Ksr2|78:82 (ssRNA)
RNA: GGGAGUUCUACAGUCCGACGAUCGCUUCGAUAUCCGCAUGCUAGAUGGAUGAAUGGAUGGGUAGGUGGGUAGAUAGGUAUAUGAAUGAAUGGAUGAAUGGAUGGGUGAAUGGAUGGAUAGCAUACUGAAUAAAUGGAUGGAUGGAUGGAUUGAUUUGUGAAUGAAUGGAUGAAUGGAUGGGUAGGUGGGUGGAUGCAUAGGCAAGUAGAUGAAUGAAUAUGUGGGUAGAAGGGUGAGUGGGUGGAUGAAUGGAUGGAUAGGUUGGUAGGUUAAUGUAUUCGUGGAUGGGUGAAUGGAUGGAUGCUCUUGCGGUCGCACUAGUGUGGAAUUCUCGGGUGUCAAGG
B4: ENSMUSG00000061578.1464|Ksr2|54:58 (ssRNA)
RNA: GGGAGUUCUACAGUCCGACGAUCGCUUCGAUAUCCGCAUGCUAGGUAGAUAGGUAUAUGAAUGAAUGGAUGAAUGGAUGGGUGAAUGGAUGGAUAGCAUACUGAAUAAAUGGAUGGAUGGAUGGAUUGAUUUGUGAAUGAAUGGAUGAAUGGAUGGGUAGGUGGGUGGAUGCAUAGGCAAGUAGAUGAAUGAAUAUGUGGGUAGAAGGGUGAGUGGGUGGAUGAAUGGAUGGAUAGGUUGGUAGGUUAAUGUAUUCGUGGAUGGGUGAAUGGAUGGAUGGAUAGAUAGAUGGGAAGGUGGAUGCUCUUGCGGUCGCACUAGUGUGGAAUUCUCGGGUGUCAAGG
B5: ENSMUSG00000061578.1461|Ksr2|72:76 (ssRNA)
RNA: GGGAGUUCUACAGUCCGACGAUCGCUUCGAUAUCCGCAUGCUAUGAAUGGAUGGGUAGGUGGGUAGAUAGGUAUAUGAAUGAAUGGAUGAAUGGAUGGGUGAAUGGAUGGAUAGCAUACUGAAUAAAUGGAUGGAUGGAUGGAUUGAUUUGUGAAUGAAUGGAUGAAUGGAUGGGUAGGUGGGUGGAUGCAUAGGCAAGUAGAUGAAUGAAUAUGUGGGUAGAAGGGUGAGUGGGUGGAUGAAUGGAUGGAUAGGUUGGUAGGUUAAUGUAUUCGUGGAUGGGUGAAUGGAUGGAUGGAUAGACUCUUGCGGUCGCACUAGUGUGGAAUUCUCGGGUGUCAAGG
B6: ENSMUSG00000061578.1464|Ksr2 (ssRNA)
RNA: B4 RNA with C97G, A98U, U99A, A100U, C101G
B7: ENSMUSG00000029636.187|Wasf3 (ssRNA)
RNA: GGGAGUUCUACAGUCCGACGAUCGCUUCGAUAUCCGCAUGCUAAAUUUUAAAAAGUACCUCACAAGAUAAACUUGAUUCAGCCAGUUGCCCGGGCAGAGACCUGACUUCCCCUCUCCUGCCCUGAUCCUUUUUACCAAAUGGCGAUUCCAUAGUCCUGGCUGAGGCAGGGGCUCAAAGUCCAGUGUCUGCUUUGCAAUUCUGGAAGGACAGCUGCUUAUUUAAAUAAGUCUGUGAUAUCCGCAGGCUUGGGUUACAGGGAGGACCUUGCAGAGGGACCAGGACACUGCCUUCCCUUAGGUGCACUCUUGCGGUCGCACUAGUGUGGAAUUCUCGGGUGUCAAGG
B8: ENSMUSG00000058297.289|Spock2 (ssRNA)
RNA: GGGAGUUCUACAGUCCGACGAUCGCUUCGAUAUCCGCAUGCUAAGAGAGAGAGAGAGAGAGAGAGAGAAAGAGAGAGAGAAUGAGAGAGAAUGAGAGAGAGAAUACCCGAGGGCCACCCUGAUGCCCAGGAAGAGUGAGGGCAGCCCCCUGUGUGGUGGAAGAGGCUGGGCAGCUAGCUACUGGGGACCUUGUGCUGAGGCUUCCAGGACAAAGCCCCAGUCUGGCUCUCCCCCAGCCUCUCAGGGGCACUGGCUGGUCACAUCCACUGAGUAUUGAUCGGUUGGACUUUAGGGAAGAGCCUCCUCUUGCGGUCGCACUAGUGUGGAAUUCUCGGGUGUCAAGG
B9: ENSMUSG00000058297.292|Spock2 (ssRNA)
RNA: GGGAGUUCUACAGUCCGACGAUCGCUUCGAUAUCCGCAUGCUAAGAGAGAAAGAGAGAGAGAAUGAGAGAGAAUGAGAGAGAGAAUACCCGAGGGCCACCCUGAUGCCCAGGAAGAGUGAGGGCAGCCCCCUGUGUGGUGGAAGAGGCUGGGCAGCUAGCUACUGGGGACCUUGUGCUGAGGCUUCCAGGACAAAGCCCCAGUCUGGCUCUCCCCCAGCCUCUCAGGGGCACUGGCUGGUCACAUCCACUGAGUAUUGAUCGGUUGGACUUUAGGGAAGAGCCUCCUCCUUCCCAUUCCUUUCCUCUUGCGGUCGCACUAGUGUGGAAUUCUCGGGUGUCAAGG
B10: ENSMUSG00000058297.287|Spock2 (ssRNA)
RNA: GGGAGUUCUACAGUCCGACGAUCGCUUCGAUAUCCGCAUGCUAAGAGAGAGAGAGAGAGAGAGAGAGAGAGAGAGAGAGAAAGAGAGAGAGAAUGAGAGAGAAUGAGAGAGAGAAUACCCGAGGGCCACCCUGAUGCCCAGGAAGAGUGAGGGCAGCCCCCUGUGUGGUGGAAGAGGCUGGGCAGCUAGCUACUGGGGACCUUGUGCUGAGGCUUCCAGGACAAAGCCCCAGUCUGGCUCUCCCCCAGCCUCUCAGGGGCACUGGCUGGUCACAUCCACUGAGUAUUGAUCGGUUGGACUUUACUCUUGCGGUCGCACUAGUGUGGAAUUCUCGGGUGUCAAGG
B11: ENSMUSG00000043670.285|Diras1 (ssRNA)
RNA: GGGAGUUCUACAGUCCGACGAUCGCUUCGAUAUCCGCAUGCUAGAGUGGGAGGUAGAAUGAGAGAGAGUGUGUAUUGGAAGGGAGAGAGAGAGUGUGAGAGAGUGUGAGAGAGAGACAGAGACAGAGAUAAAGGAGAUAAAGAGAGACAAAGACAUGGUCACAAAGAGACAGAGAAGCAGAAAGAAGGCUGAAGCCAGAUGACCAAGUAGGCCGGACCCCACUGUGUUCCCUUCUGUGUGCCAGGCACAGGGAGAGCCACAGCCUGAAGCCUGAGUCUGAGCAUAGCUGAGCCCUGACCUCUACUCUUGCGGUCGCACUAGUGUGGAAUUCUCGGGUGUCAAGG
B12: ENSMUSG00000043670.283|Diras1 (ssRNA)
RNA: GGGAGUUCUACAGUCCGACGAUCGCUUCGAUAUCCGCAUGCUAGAGAGGGAGGGAGAGUGGGAGGUAGAAUGAGAGAGAGUGUGUAUUGGAAGGGAGAGAGAGAGUGUGAGAGAGUGUGAGAGAGAGACAGAGACAGAGAUAAAGGAGAUAAAGAGAGACAAAGACAUGGUCACAAAGAGACAGAGAAGCAGAAAGAAGGCUGAAGCCAGAUGACCAAGUAGGCCGGACCCCACUGUGUUCCCUUCUGUGUGCCAGGCACAGGGAGAGCCACAGCCUGAAGCCUGAGUCUGAGCAUAGCUGAGCUCUUGCGGUCGCACUAGUGUGGAAUUCUCGGGUGUCAAGG
B13: ENSMUSG00000058297.290|Spock2 (ssRNA)
RNA: GGGAGUUCUACAGUCCGACGAUCGCUUCGAUAUCCGCAUGCUAAGAGAGAGAGAGAGAGAGAAAGAGAGAGAGAAUGAGAGAGAAUGAGAGAGAGAAUACCCGAGGGCCACCCUGAUGCCCAGGAAGAGUGAGGGCAGCCCCCUGUGUGGUGGAAGAGGCUGGGCAGCUAGCUACUGGGGACCUUGUGCUGAGGCUUCCAGGACAAAGCCCCAGUCUGGCUCUCCCCCAGCCUCUCAGGGGCACUGGCUGGUCACAUCCACUGAGUAUUGAUCGGUUGGACUUUAGGGAAGAGCCUCCUCCUUCUCUUGCGGUCGCACUAGUGUGGAAUUCUCGGGUGUCAAGG
B14: ENSMUSG00000043670.284|Diras1 (ssRNA)
RNA: GGGAGUUCUACAGUCCGACGAUCGCUUCGAUAUCCGCAUGCUAGAGGGAGAGUGGGAGGUAGAAUGAGAGAGAGUGUGUAUUGGAAGGGAGAGAGAGAGUGUGAGAGAGUGUGAGAGAGAGACAGAGACAGAGAUAAAGGAGAUAAAGAGAGACAAAGACAUGGUCACAAAGAGACAGAGAAGCAGAAAGAAGGCUGAAGCCAGAUGACCAAGUAGGCCGGACCCCACUGUGUUCCCUUCUGUGUGCCAGGCACAGGGAGAGCCACAGCCUGAAGCCUGAGUCUGAGCAUAGCUGAGCCCUGACUCUUGCGGUCGCACUAGUGUGGAAUUCUCGGGUGUCAAGG
B15: ENSMUSG00000058297.293|Spock2 (ssRNA)
RNA: GGGAGUUCUACAGUCCGACGAUCGCUUCGAUAUCCGCAUGCUAAAAGAGAGAGAGAAUGAGAGAGAAUGAGAGAGAGAAUACCCGAGGGCCACCCUGAUGCCCAGGAAGAGUGAGGGCAGCCCCCUGUGUGGUGGAAGAGGCUGGGCAGCUAGCUACUGGGGACCUUGUGCUGAGGCUUCCAGGACAAAGCCCCAGUCUGGCUCUCCCCCAGCCUCUCAGGGGCACUGGCUGGUCACAUCCACUGAGUAUUGAUCGGUUGGACUUUAGGGAAGAGCCUCCUCCUUCCCAUUCCUUUCUGCCACCUCUUGCGGUCGCACUAGUGUGGAAUUCUCGGGUGUCAAGG

Numbering of substitutions follows the chain as printed. Whole data set: some 9,900 sequences, median “r (bound/input frequency ratio)” near 0.7, cut for the highest 2% near 6.5. This is one part of a sample in which the highest values are shown more often than they occur.

TDP-43, sequence (Q13148 whole entry): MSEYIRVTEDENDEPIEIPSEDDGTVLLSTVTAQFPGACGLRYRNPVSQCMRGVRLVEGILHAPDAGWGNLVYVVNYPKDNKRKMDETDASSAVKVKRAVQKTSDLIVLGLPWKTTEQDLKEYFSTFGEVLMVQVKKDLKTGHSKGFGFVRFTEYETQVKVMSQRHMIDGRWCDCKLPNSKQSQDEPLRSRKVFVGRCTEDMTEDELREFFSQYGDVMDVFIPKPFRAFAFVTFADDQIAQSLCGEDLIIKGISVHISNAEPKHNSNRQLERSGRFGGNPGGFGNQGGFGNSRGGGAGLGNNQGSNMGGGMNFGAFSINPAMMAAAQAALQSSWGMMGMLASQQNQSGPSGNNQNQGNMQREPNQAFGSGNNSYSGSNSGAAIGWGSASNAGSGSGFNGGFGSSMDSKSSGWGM

In this test the target is TDP-43 (Homo sapiens, UniProt Q13148 1-414). As to the kind of experiment: RNA Bind-n-Seq with designed 260-mer pool; 25 mM Tris-HCl, 150 mM KCl, 3 mM MgCl2, BSA (printed 500 mg/mL), 20 units/mL SUPERase IN; pH not stated; 500 nM RNA pool, 1 h, 4 C; TDP-43 5, 50, 500 nM; high values mean tight binding. The settings on record: protein: recombinant; tags: SBP (GST cleaved off with PreScission; pGEX-GST-SBP). In outline:
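Binding (R) is the ratio of each oligo's mapped-read-normalized abundance in the bound fraction to its abundance in the input. To obtain it, SBP-tagged recombinant TDP-43 (5, 50 or 500 nM) on streptavidin beads was incubated with 500 nM of an in vitro-transcribed 260-nt 3′ UTR oligo pool for 1 h at 4 °C in 25 mM Tris-HCl, 150 mM KCl, 3 mM MgCl2, BSA and SUPERase IN. The RNA retained after washing was released with biotin, then reverse transcribed, amplified by PCR and sequenced.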
For B1, the binding signal was 6.91 R (bound/input frequency ratio).

As to B2, the binding signal is 5.06 R (bound/input frequency ratio).

For the molecule B3, the binding signal is 5.37 R (bound/input frequency ratio).

As for B4, the binding signal is 7.9 R (bound/input frequency ratio).

Turning to B5, the binding signal was 4.58 R (bound/input frequency ratio).

Consider B6, for which the binding signal is 5.55 R (bound/input frequency ratio).

As to B7, the binding signal is 0.317 R (bound/input frequency ratio).

As for B8, the binding signal was 7.91 R (bound/input frequency ratio).

On to B9, for which the binding signal was 6.42 R (bound/input frequency ratio).

Consider B10, for which the binding signal is 7.5 R (bound/input frequency ratio).

With B11, the binding signal was 6.66 R (bound/input frequency ratio).

As to B12, the binding signal was 4.07 R (bound/input frequency ratio).

In the case of B13, the binding signal was 8.79 R (bound/input frequency ratio).

On to B14, for which the binding signal was 5.75 R (bound/input frequency ratio).

For the molecule B15, the binding signal was 2.36 R (bound/input frequency ratio).
